Among the data in PubChem BioAssay (NCI) are growth values, retold here.

The structures appear in SMILES notation. Values joined by “and” are separate entries in the source; they are usually repeats but may differ in a detail not shown here. Equal entries are not always repeated. About 83,000 compounds went through this panel and 20% of them were active in at least one assay; those are over-represented in the sample as a whole.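 Growth was measured after 48 h exposure to one concentration of compound in 96-well plates. Values under 10 count as active.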 Active and inactive are the calls of the source.

Common to all, as to assay: NCI-60 one-dose screen, 48 h (100 = growth as untreated, 0 = no growth, -100 = all killed)
One test deals with T-47D breast. The note with it: 10 µM.
Another test deals with BT-549 breast. The settings on record: 10 µM.
The subject of the next test is MDA-MB-435 melanoma. The settings on record: 10 µM.
Another test has as its system MCF7 breast.
Another test concerns HCT-116 colon. The settings on record: 10 µM.
The test system of another test is HCC-2998 colon. The note with it: 10 µM.
Another test deals with KM12 colon. The settings on record: 10 µM.
In another test the test system is SW-620 colon. The settings on record: 10 µM.

For the compound `O=C1OC(=O)C2C1C1(Cl)C(Cl)=C(Cl)C2(Cl)C2C(=O)OC(=O)C21` (stereo unspecified), the growth is 95.4% (inactive) in the test with T-47D breast; 103% (inactive) in the test with BT-549 breast; 101% (inactive) in the test on MDA-MB-435 melanoma; 95.8% (inactive) with MCF7 breast (10 µM unless noted); 102% (inactive) in the test with HCT-116 colon; 108% (inactive) in the test on HCC-2998 colon. Further, the growth in the test on KM12 colon is 106% (inactive).
`c1ccc(/C(=N\N=C(/c2ccccc2)c2cccs2)c2cccs2)cc1`: the growth with T-47D breast was 86.7% (inactive); with BT-549 breast, 102% (inactive); in the test with MDA-MB-435 melanoma it was 103% (inactive); with MCF7 breast (10 µM unless noted), 96% (inactive); with HCT-116 colon, 91.9% (inactive); in the test with HCC-2998 colon it was 101% (inactive). The growth with KM12 colon is 97.1% (inactive).
On to `COc1cc2c3cc1Oc1c(OC)c(OC)cc4c1C(Cc1ccc(O)c(c1)Oc1ccc(cc1)CC3N(C)CC2)N(C)CC4` (stereo unspecified), for which the growth was -64.6% (active) in the test with T-47D breast; 32.8% (inactive) in the test with BT-549 breast; -46.8% (active) in the test with SW-620 colon; -71% (active) with MCF7 breast (10 µM); 81.8% (inactive) and -100% (active) in the test on MCF7 breast (100 µM); -94.7% (active) in the test with HCT-116 colon. Moreover, the growth was -72.7% (active) with HCC-2998 colon and 12.9% (inactive) in the test with KM12 colon.
Regarding `CC1(C)Nc2cccc3c(N=Nc4ccc(N=Nc5ccccc5)c5ccccc45)ccc(c23)N1`, the growth with T-47D breast was 76.7% (inactive); in the test on BT-549 breast, 124% (inactive); with MDA-MB-435 melanoma, 109% (inactive); in the test on MCF7 breast (10 µM unless noted), 79.4% (inactive); in the test with HCT-116 colon, 70.5% (inactive); in the test on HCC-2998 colon, 93.2% (inactive). Besides, in the test with KM12 colon, the growth is 106% (inactive).
On to `Cc1ccccc1N=C(c1ccccc1)C1C(=O)c2ccccc2C1=O`, for which the growth was 40.4% (inactive) with T-47D breast; 42.6% (inactive) in the test on BT-549 breast; 27% (inactive) in the test on MDA-MB-435 melanoma; 55.2% (inactive) with MCF7 breast (10 µM unless noted); 46.4% (inactive) with HCT-116 colon; 104% (inactive) in the test with HCC-2998 colon.
In the case of `CC(=O)Cc1cc(-c2cc(CC(C)=O)[nH]n2)n[nH]1`, the growth in the test with BT-549 breast is 88.4% (inactive); in the test with MDA-MB-435 melanoma it was 103% (inactive); in the test on SW-620 colon, 98.5% (inactive); with MCF7 breast (10 µM unless noted), 93.2% (inactive); with HCT-116 colon, 103% (inactive); in the test on HCC-2998 colon it was 112% (inactive). Moreover, the growth with KM12 colon was 105% (inactive).
Turning to `CCC(O)CC(CC)CO` (stereo unspecified), the growth in the test on T-47D breast was 115% (inactive); in the test with MDA-MB-435 melanoma, 114% (inactive); in the test with SW-620 colon, 110% (inactive); with MCF7 breast (10 µM unless noted), 97.8% (inactive); in the test on HCT-116 colon it was 100% (inactive); in the test with HCC-2998 colon, 109% (inactive). Besides, the growth in the test with KM12 colon was 128% (inactive).
As for `CCOc1ccc(/C=N/N=C(N)N)cc1OCC`, the growth in the test on T-47D breast is 88.4% (inactive); in the test with MDA-MB-435 melanoma it was 99% (inactive); in the test with MCF7 breast (10 µM unless noted), 82.3% (inactive); in the test with HCT-116 colon, 95.8% (inactive); in the test on HCC-2998 colon, 101% (inactive); with KM12 colon it was 108% (inactive).
On to `O=C(N/N=C\c1cc(Br)cc(Br)c1O)N/N=C/c1cc(Br)cc(Br)c1O`, for which the growth in the test on T-47D breast is 62.3% (inactive); in the test on MDA-MB-435 melanoma, 66.9% (inactive); in the test on SW-620 colon it was 56.3% (inactive); in the test with MCF7 breast (10 µM unless noted), 52.1% (inactive); in the test with HCT-116 colon it was 31.2% (inactive); in the test with KM12 colon, 66.7% (inactive).
In the case of `CCOC(=O)CSc1c([N+](=O)[O-])ncn1C`, the growth in the test with T-47D breast is 101% (inactive); in the test with MDA-MB-435 melanoma, 101% (inactive); with SW-620 colon, 103% (inactive); with MCF7 breast (10 µM unless noted) it was 88.2% (inactive); with HCT-116 colon, 103% (inactive); in the test with HCC-2998 colon, 107% (inactive). Also, in the test with KM12 colon, the growth was 96.2% (inactive).
Take `O=C1C=CC2=C3c4cc(O)c(O)cc4CC3(O)COC2=C1O` (stereo unspecified): the growth in the test on T-47D breast is 113% (inactive); with MDA-MB-435 melanoma it was 111% (inactive); with SW-620 colon, 101% (inactive); in the test on MCF7 breast (10 µM unless noted), 98.1% (inactive); with HCT-116 colon it was 99% (inactive); with HCC-2998 colon it was -35.6% (active). In addition, the growth in the test with KM12 colon is 114% (inactive).
For `O=C(O)[C@@H]1[C@H]2C[C@H]3c4[nH]c5ccccc5c4CCN3C[C@@H]2CC[C@@H]1O`, the growth with T-47D breast is 114% (inactive); with MDA-MB-435 melanoma, 113% (inactive); in the test with SW-620 colon, 100% (inactive); in the test with MCF7 breast (10 µM unless noted), 103% (inactive); with HCT-116 colon, 92.6% (inactive); with HCC-2998 colon, 135% (inactive). The growth in the test on KM12 colon is 113% (inactive).
For `CCCCN(CCCC)CCCO`, the growth in the test on T-47D breast was 107% (inactive); in the test with MDA-MB-435 melanoma, 117% (inactive); in the test on SW-620 colon it was 120% (inactive); in the test with MCF7 breast (10 µM unless noted) it was 96.7% (inactive); in the test with HCT-116 colon it was 110% (inactive); in the test with HCC-2998 colon, 94.1% (inactive). Besides, in the test on KM12 colon, the growth is 104% (inactive).
With `CCC(=O)Oc1ccc(OC)cc1`, the growth is 101% (inactive) in the test on T-47D breast; 106% (inactive) in the test on MDA-MB-435 melanoma; 102% (inactive) with SW-620 colon; 102% (inactive) in the test on MCF7 breast (10 µM unless noted); 107% (inactive) in the test on HCT-116 colon; 114% (inactive) in the test with HCC-2998 colon. Further, the growth in the test on KM12 colon was 106% (inactive).
As for `NC(=S)CN1CCOCC1`, the growth in the test on T-47D breast is 114% (inactive); in the test with MDA-MB-435 melanoma, 111% (inactive); in the test on SW-620 colon, 103% (inactive); in the test on HCT-116 colon it was 109% (inactive); in the test on HCC-2998 colon, 102% (inactive); with KM12 colon, 102% (inactive).
Take `CC1=CC(C)(C)NC(=S)N1c1ccc(S(=O)(=O)O)c2cccc(S(=O)(=O)O)c12`: the growth was 106% (inactive) in the test with T-47D breast; 106% (inactive) with MDA-MB-435 melanoma; 95.2% (inactive) in the test on SW-620 colon; 108% (inactive) in the test on MCF7 breast (10 µM unless noted); 107% (inactive) in the test with HCT-116 colon; 108% (inactive) in the test with HCC-2998 colon. In the test on KM12 colon, the growth was 94.6% (inactive).
`CC1(c2ccccc2)NC(=O)NC1=O` (stereo unspecified): the growth is 109% (inactive) with T-47D breast; 113% (inactive) in the test with MDA-MB-435 melanoma; 115% (inactive) in the test with SW-620 colon; 111% (inactive) in the test on HCT-116 colon; 102% (inactive) in the test on HCC-2998 colon; 112% (inactive) in the test with KM12 colon.
Take `Cc1cc(N2CCC(N3CCCC3)CC2)nc(/N=C(\N)Nc2ccc(Cl)c(Cl)c2)n1`: the growth in the test with T-47D breast is 106% (inactive); in the test on MDA-MB-435 melanoma it was -98.6% (active); in the test on SW-620 colon, -56% (active); in the test on MCF7 breast (10 µM unless noted), -44.7% (active); with HCT-116 colon, -93.3% (active); in the test on HCC-2998 colon, -82.2% (active). Besides, in the test on KM12 colon, the growth is 9.92% (active).
`O=c1[nH]nc(SC2CCCCC2)c(=O)[nH]1`: the growth with T-47D breast is 99.6% (inactive); in the test on MDA-MB-435 melanoma, 105% (inactive); in the test on SW-620 colon, 98.6% (inactive); in the test on MCF7 breast (10 µM unless noted), 97.5% (inactive); in the test on HCC-2998 colon it was 92% (inactive); with KM12 colon, 107% (inactive).
As to `OCc1cccc2ccccc12`, the growth was 103% (inactive) with T-47D breast; 116% (inactive) in the test with MDA-MB-435 melanoma; 96.3% (inactive) in the test with MCF7 breast (10 µM unless noted); 103% (inactive) with HCT-116 colon; 108% (inactive) with HCC-2998 colon; 107% (inactive) in the test on KM12 colon.
For `COc1ccc(-c2cc(-c3cc(-c4ccc(OC)cc4)nc(N)n3)nc(N)n2)cc1`, the growth is 95.2% (inactive) with BT-549 breast; 97.5% (inactive) with MDA-MB-435 melanoma; 97.5% (inactive) in the test on SW-620 colon; 91.2% (inactive) in the test on MCF7 breast (10 µM unless noted); 103% (inactive) with HCT-116 colon; 112% (inactive) in the test with HCC-2998 colon. For the same compound, the growth in the test on KM12 colon was 101% (inactive).
